Records with an inconclusive call do not appear. Calls of active or inactive are those of the source. Unless noted, calls come from the whole dose curve; as a rule, active = well fitted curve in the direction sought with a large enough effect in the repeat runs; inconclusive = weak or mixed curves; inactive = no such curve, though single readings can be large; an effect the other way counts as inactive or inconclusive.
What was measured:
[1] = qHTS assay to identify small molecule agonists of the TGF-beta/Smad signaling pathway (AID 1346859; active = well fitted activation curve with a large enough effect in the signal ratio in the repeat runs, not every such curve was filed as active; the % refers to the signal ratio; note: series mostly up to about 77 µM)
Procedure, shortened: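 HEK 293T cells stably carrying a beta-lactamase reporter driven by the Smad binding element were seeded overnight, exposed to DMSO-dissolved compounds for 5 hr at 37 C, 5% CO2, then loaded with FRET substrate for 2 hr at room temperature.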

[2] = molecular target: Thyrotropin-releasing hormone receptor (Homo sapiens) (UniProt P34981); assay: qHTS assay to identify small molecule agonists of the thyrotropin-releasing hormone receptor (TRHR) signaling pathway (AID 1346891; calls by dose curve; note: series mostly up to about 58 µM)
Procedure, shortened: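 TRHR-expressing HEK293 cells were plated 18 h at 37 °C/5% CO2, loaded with calcium dye 2 h at 37 °C, then given compound in DMSO; fluorescence was read kinetically for 3 min at 1 s intervals.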

[3] = Human pregnane X receptor (PXR) small molecule agonists, qHTS cell viability counter screen (AID 1346977); note: nearly all actives have a fitted effect of over 50% in size
Procedure, shortened: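 PXR-Luc HepG2 cells in medium with 5% charcoal-stripped FBS were pre-incubated 5hr, then exposed to compounds for 24hr at 37C. Viability was read in the same wells by CellTiter-Fluor fluorescence, reagent added after 23hr with a 1hr incubation.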

[4] = Caspase-3/7 induction in HepG2 cells by small molecules, qHTS assay (AID 1346978); note: nearly all actives have a fitted effect of over 15% in size
Procedure, shortened: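 Wild-type HepG2 cells, 2,000/well, settled 5 hr at 37 C and 5% CO2, then compound-treated for 17 hr; caspase-3/7 activity read by luminescent Caspase-Glo 3/7 after 30 min at room temperature.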

[5] = Caspase-3/7 induction in CHO-K1 cells by small molecules, qHTS cell viability counter screen (AID 1346979); note: nearly all actives have a fitted effect of over 35% in size
Procedure, shortened: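 Wild-type CHO-K1 cells were seeded at 1,500 per well, rested 5hr at 37 C, then exposed to compounds in DMSO. After 16hr, CellTiter-Fluor reagent was added and fluorescence read 1hr later as the viability measure.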

[6] = Caspase-3/7 induction in CHO-K1 cells by small molecules, qHTS assay (AID 1346980); note: nearly all actives have a fitted effect of over 15% in size
Procedure, shortened: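 Wild-type CHO-K1 cells exposed to compounds for 17hr at 37 C, 5% CO2. Caspase-3/7 activity then measured by Caspase-Glo 3/7 luminescence after 30min at room temperature.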

[7] = Caspase-3/7 induction in HepG2 cells by small molecules, qHTS cell viability counter screen (AID 1346981); note: series mostly up to about 92 µM; nearly all actives have a fitted effect of over 30% in size
Procedure, shortened: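 Wild-type HepG2 cells, 2,000/well, settled 5 hr at 37 C, 5% CO2 before compound addition. Viability read by CellTiter-Fluor fluorescence, reagent added after 16 hr compound exposure, then 1 hr at 37C, in the same wells as the caspase read.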

[8] = molecular target: Nuclear receptor subfamily 1 group I member 2 (Homo sapiens) (UniProt O75469); assay: Human pregnane X receptor (PXR) small molecule agonists, qHTS assay (AID 1346982); note: nearly all actives have a fitted effect of over 35% in size; note: potency is the fitted concentration of half-maximal effect
Procedure, shortened: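 PXR-Luc HepG2 reporter cells (CYP3A4-driven luciferase) in 5% charcoal-stripped FBS medium, plated 5 h before compound addition, then treated 24 h at 37C. Luciferase read by ONE-Glo luminescence after 30 min at room temperature.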

[9] = molecular target: Thyrotropin-releasing hormone receptor (Homo sapiens) (UniProt P34981); assay: qHTS assay to identify small molecule antagonists of the thyrotropin-releasing hormone receptor (TRHR) signaling pathway (AID 1346877; active = well fitted inhibition curve with a large enough effect in the repeat runs, not every such curve was filed as active; note: series mostly up to about 51 µM)
Procedure, shortened: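 TRHR-expressing HEK293 cells loaded with calcium dye for 2 h at 37 C; compounds pre-incubated 5 min at room temperature before TRH challenge at 1 nM final. Intracellular calcium fluorescence read kinetically for 3 min; 15 concentrations in triplicate.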

[10] = molecular target: Nuclear receptor subfamily 1 group I member 2 (Rattus norvegicus) (UniProt Q9R1A7); assay: Rat pregnane X receptor (rPXR) activation by small molecules, qHTS assay (AID 1346983); conditions: rPXR luciferase reporter cells, One-Glo luminescence, 24 h; max activation: stronger effect = higher value; note: nearly all actives have a fitted effect of over 20% in size
Procedure, shortened: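 Cell-based rPXR activation assay: rPXR cells, 2,000 per well, rested 5hr at 37 C, then exposed to compounds in DMSO for 24 hr at 37 C. Luciferase activity read by One-Glo luminescence after 30 min at room temperature.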
% is set by controls: 0 for no effect and ±100 for the full control effect.

Nuclear receptor subfamily 1 group I member 2 (Rattus norvegicus), sequence (Q9R1A7 whole entry, looked up): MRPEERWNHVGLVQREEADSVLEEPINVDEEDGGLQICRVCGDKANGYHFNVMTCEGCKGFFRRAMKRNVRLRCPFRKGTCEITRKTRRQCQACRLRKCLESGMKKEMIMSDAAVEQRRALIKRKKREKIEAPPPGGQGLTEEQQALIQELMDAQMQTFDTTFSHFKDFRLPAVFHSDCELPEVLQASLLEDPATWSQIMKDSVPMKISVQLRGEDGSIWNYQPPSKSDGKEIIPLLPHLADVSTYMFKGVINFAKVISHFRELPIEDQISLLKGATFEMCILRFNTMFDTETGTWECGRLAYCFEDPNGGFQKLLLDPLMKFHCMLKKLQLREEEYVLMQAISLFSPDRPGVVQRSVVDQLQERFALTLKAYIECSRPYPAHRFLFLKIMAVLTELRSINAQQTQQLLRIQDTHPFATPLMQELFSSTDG
Nuclear receptor subfamily 1 group I member 2 (Homo sapiens), sequence (O75469 whole entry, looked up): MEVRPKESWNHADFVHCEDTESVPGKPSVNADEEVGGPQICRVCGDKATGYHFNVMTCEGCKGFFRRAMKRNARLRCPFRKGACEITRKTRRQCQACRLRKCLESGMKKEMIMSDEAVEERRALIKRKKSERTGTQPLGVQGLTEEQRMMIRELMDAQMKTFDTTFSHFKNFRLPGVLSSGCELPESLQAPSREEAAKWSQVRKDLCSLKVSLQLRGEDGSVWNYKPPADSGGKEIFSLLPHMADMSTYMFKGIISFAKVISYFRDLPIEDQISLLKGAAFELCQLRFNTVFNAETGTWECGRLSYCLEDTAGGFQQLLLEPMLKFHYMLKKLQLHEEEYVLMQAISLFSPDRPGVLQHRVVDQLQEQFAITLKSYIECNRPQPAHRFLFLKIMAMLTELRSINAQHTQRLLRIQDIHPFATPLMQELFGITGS
Thyrotropin-releasing hormone receptor (Homo sapiens), sequence (P34981 whole entry, looked up): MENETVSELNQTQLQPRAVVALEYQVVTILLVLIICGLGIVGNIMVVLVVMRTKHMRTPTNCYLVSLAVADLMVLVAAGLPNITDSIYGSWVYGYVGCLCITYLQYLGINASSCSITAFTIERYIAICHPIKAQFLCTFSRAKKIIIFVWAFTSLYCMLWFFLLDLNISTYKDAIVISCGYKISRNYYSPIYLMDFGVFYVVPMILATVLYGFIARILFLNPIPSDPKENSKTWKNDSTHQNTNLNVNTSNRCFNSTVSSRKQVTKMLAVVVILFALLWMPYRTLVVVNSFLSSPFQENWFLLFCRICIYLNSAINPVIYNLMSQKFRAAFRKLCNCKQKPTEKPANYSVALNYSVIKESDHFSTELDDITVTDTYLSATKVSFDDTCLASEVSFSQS

COC(=O)c1ccccc1Cl
inactive: outcome [1] | Potency [2] | outcome [3] | outcome [4] | Potency [5] | outcome [6] | outcome [7] | Potency [8]

O=C1c2ccccc2C(=O)N1CO
inactive: outcome [1] | outcome [9] | outcome [3] | outcome [4] | outcome [6] | outcome [7] | Potency [8]

COC(=O)N/N=C/c1c[n+]([O-])c2ccccc2[n+]1[O-]
inactive: outcome [1] | outcome [9] | outcome [3] | outcome [4] | Potency [5] | outcome [7] | Potency [8] | max activation [10] -1.2%

COCCCOc1cc(C[C@@H](C[C@H](N)[C@@H](O)C[C@H](C(=O)NCC(C)(C)C(N)=O)C(C)C)C(C)C)ccc1OC
inactive: outcome [1] | Potency [2] | outcome [3] | outcome [4] | Potency [5] | outcome [6] | outcome [7] | Potency [8]

CCCCS
inactive: outcome [1] | Potency [2] | outcome [3] | outcome [4] | Potency [5] | outcome [6] | outcome [7] | Potency [8]

CCN1CCN(C(=O)N[C@@H](C(=O)N[C@@H]2C(=O)N3[C@@H]2SC(C)(C)[C@H]3C(=O)O)c2ccccc2)C(=O)C1=O
inactive: outcome [1] | outcome [9] | outcome [4] | Potency [5] | outcome [6] | outcome [7]

Clc1cc(Cl)c(Cl)c(Cl)c1Cl
inactive: outcome [1] | Potency [2] | outcome [3] | outcome [4] | Potency [5] | outcome [6]

CN(C)CCc1c[nH]c2ccc(C[C@H]3COC(=O)N3)cc12
inactive: outcome [1] | outcome [9] | outcome [3] | outcome [4] | Potency [5] | outcome [6] | outcome [7] | Potency [8] | max activation [10] -1.7%

CC1(C)C(=O)C(C)(C)C1=O
inactive: outcome [1] | Potency [2] | outcome [3] | outcome [4] | Potency [5] | outcome [6] | outcome [7] | Potency [8]

CC(=O)/C=C/C=C1/C2CCC(C2)C1(C)C (stereo not given)
active: Potency [8] 3.76 µM
inactive: outcome [1] | Potency [2] | outcome [3] | outcome [4] | Potency [5] | outcome [6] | outcome [7]

CC1(C)S[C@@H]2[C@H](NC(=O)Cc3ccccc3)C(=O)N2[C@H]1C(=O)O (tested in a mixture with another compound)
inactive: outcome [1] | outcome [9] | outcome [3] | outcome [4] | Potency [5] | outcome [7]

C/C(=N\O)c1ccc(OCC(=O)N2CCCCC2)cc1
active: Potency [8] 10.6 µM
inactive: outcome [1] | Potency [2] | outcome [3] | outcome [4] | Potency [5] | outcome [6] | outcome [7]

CC(C)=CCC/C(C)=C\C#N
inactive: outcome [1] | Potency [2] | outcome [3] | outcome [4] | Potency [5] | outcome [6] | outcome [7] | Potency [8]

N[C@H]1C(O)O[C@H](CO)[C@@H](O)[C@@H]1O (stereo not given in full)
inactive: outcome [1] | outcome [9] | outcome [3] | outcome [4] | Potency [5] | outcome [6] | outcome [7] | max activation [10] 3.63%

CNC(C)=O
inactive: outcome [1] | Potency [2] | outcome [3] | outcome [4] | Potency [5] | outcome [6] | outcome [7] | Potency [8]

CC1=C(O)C(=O)CO1
inactive: outcome [1] | Potency [2] | outcome [3] | outcome [4] | Potency [5] | outcome [6] | outcome [7]

CC/C=C\CCOC(=O)c1ccccc1
inactive: outcome [1] | Potency [2] | outcome [3] | outcome [4] | Potency [5] | outcome [6] | outcome [7] | Potency [8]

C[Si](C)(C)O[Si](O)(O)O
inactive: outcome [1] | outcome [9] | outcome [3] | outcome [4] | outcome [6] | outcome [7] | Potency [8]

CNCCc1ccccn1
inactive: outcome [1] | outcome [9] | outcome [3] | outcome [4] | Potency [5] | outcome [6] | outcome [7] | Potency [8] | max activation [10] -1.65%

CC(CN1CC(=O)NC(=O)C1)N1CC(=O)NC(=O)C1 (stereo not given)
inactive: outcome [1] | Potency [2] | outcome [3] | outcome [4] | Potency [5] | outcome [6]

Cc1ccc2cccnc2c1
inactive: outcome [1] | outcome [9] | outcome [3] | outcome [4] | outcome [6] | outcome [7] | Potency [8]

CCOc1ccccc1OCCN[C@H](C)Cc1ccc(OC)c(S(N)(=O)=O)c1
active: Potency [8] 26.6 µM
inactive: outcome [1] | Potency [2] | outcome [3] | outcome [4] | Potency [5] | outcome [6] | outcome [7] | max activation [10] -6.48%

CCCc1ccc(O)c(OC)c1
inactive: outcome [1] | Potency [2] | outcome [3] | outcome [4] | Potency [5] | outcome [6] | outcome [7] | Potency [8]

Source: PubChem BioAssay (Tox21)
